PubChem BioAssay (NCATS)
Records with an inconclusive call do not appear. Activity calls are given as the source filed them. Calls follow the shape of the dose curve; as a rule, active = well fitted cell-killing curve with a large enough effect; inconclusive = small, poorly fitted or top-dose-only effect, or effect the other way; inactive = flat fitted curve, though single readings scatter.

What was measured:
Assay in all cases: Primary qHTS to identify gynecologic anti-cancer compounds using libraries of approved drugs and bioactive compounds (AID 1345084); also: nearly all actives have a fitted effect of over 55% in size
C33A = conditions: Gynecologic cancer cell panel viability, ATPlite luminescence, 48 h; series mostly up to 57.5 µM
In short: (§1)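 Five-concentration response, 48 h; readout is ATP-driven luciferase luminescence.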

CAOV3 = conditions: Gynecologic cancer cell panel viability, ATPlite luminescence, 48 h; series mostly up to 57.5 µM
In short: as §1

CASKI = conditions: Gynecologic cancer cell panel viability, ATPlite luminescence, 48 h; series mostly up to 57.5 µM
In short: as §1

Es-2 = conditions: Gynecologic cancer cell panel viability, ATPlite luminescence, 48 h; series mostly up to 57.5 µM
In short: as §1

HeLa = conditions: Gynecologic cancer cell panel viability, ATPlite luminescence, 48 h; series mostly up to 57.5 µM
In short: as §1

Hek293T = conditions: Gynecologic cancer cell panel viability, ATPlite luminescence, 48 h, control line for the selectivity index; series mostly up to 57.5 µM
In short: as §1

JEG-3 = conditions: Gynecologic cancer cell panel viability, ATPlite luminescence, 48 h; series mostly up to 57.5 µM
In short: as §1

OV90 = conditions: Gynecologic cancer cell panel viability, ATPlite luminescence, 48 h; series mostly up to 57.5 µM
In short: as §1

PA-1 = conditions: Gynecologic cancer cell panel viability, ATPlite luminescence, 48 h; series mostly up to 57.5 µM
In short: as §1

Tov-21-G = conditions: Gynecologic cancer cell panel viability, ATPlite luminescence, 48 h; series mostly up to 57.5 µM
In short: as §1

Tov112D = conditions: Gynecologic cancer cell panel viability, ATPlite luminescence, 48 h; series mostly up to 57.5 µM
In short: as §1

SKOV3 = conditions: Gynecologic cancer cell panel viability, ATPlite luminescence, 48 h; series mostly up to 57.5 µM
In short: as §1

Measured: Potency

CC(O)/C=C/C1C(C)C(O[C@@H]2O[C@H](CO)[C@@H](O)[C@H](O)[C@H]2O)C(O)CC1(C)C (stereo not given in full)
inactive: C33A | CAOV3 | CASKI | Es-2 | HeLa | Hek293T | JEG-3 | OV90 | PA-1 | Tov-21-G | Tov112D

COc1ccc([C@@H]2OC[C@H]3[C@@H]2CO[C@@H]3c2ccc(OC3OC(CO)C(O)C(O)C3O)c(OC)c2)cc1OC (stereo not given in full)
inactive: C33A | CAOV3 | CASKI | Es-2 | HeLa | Hek293T | JEG-3 | OV90 | PA-1 | Tov-21-G | Tov112D

CC(C)(C)CCN1C[C@@H]2C(CNC(=O)c3cc(Cl)cc(Cl)c3)[C@@H]2C1 (stereo not given in full)
inactive: C33A | CAOV3 | CASKI | Es-2 | HeLa | Hek293T | JEG-3 | OV90 | PA-1 | Tov-21-G | Tov112D

OC[C@H]1O[C@@H](Oc2ccccc2)[C@H](O)[C@@H](O)[C@@H]1O
inactive: C33A | CAOV3 | CASKI | Es-2 | HeLa | Hek293T | JEG-3 | OV90 | PA-1 | Tov-21-G | Tov112D

Cc1cc(C(=O)N2CCCCc3ccccc32)ccc1CNC(=O)N1CCC[C@H]1C(=O)N(C)C
inactive: C33A | CAOV3 | CASKI | Es-2 | HeLa | Hek293T | JEG-3 | OV90 | PA-1 | Tov-21-G | Tov112D

CS(=O)(=O)c1ccc([C@H](CC2CCCC2)C(=O)Nc2nccs2)cc1
inactive: C33A | CAOV3 | CASKI | Es-2 | HeLa | Hek293T | JEG-3 | OV90 | PA-1 | Tov-21-G | Tov112D

CC1(C)CCC2(C(=O)OC3OC(CO)C(O)C(O)C3O)CCC3(C)C(=CCC4C5(C)CCC(O)C(C)(C(=O)O)C5CCC43C)C2C1O (stereo not given)
inactive: C33A | CAOV3 | CASKI | Es-2 | HeLa | Hek293T | JEG-3 | OV90 | PA-1 | Tov-21-G | Tov112D

C[C@@]1(O)[C@H](O)[C@@H](CO)O[C@H]1n1ccc(N)nc1=O
inactive: C33A | CAOV3 | CASKI | Es-2 | HeLa | Hek293T | JEG-3 | OV90 | PA-1 | Tov-21-G | Tov112D

Cc1cccc(C)c1OCc1cc(C(=O)N2CCC(c3ccncc3)CC2)no1
inactive: C33A | CAOV3 | CASKI | Es-2 | HeLa | Hek293T | JEG-3 | OV90 | PA-1 | Tov-21-G | Tov112D

C=C1C(=O)OC2C1C(O)CC1(C)C(O)CCC(C=O)C21 (stereo not given)
inactive: C33A | CAOV3 | CASKI | Es-2 | HeLa | Hek293T | JEG-3 | OV90 | PA-1 | Tov-21-G | Tov112D

CC(C)[C@@H]1C(=O)N(S(C)(=O)=O)[C@@H]2CCN(C(=O)/C=C/CN3CCCCC3)[C@H]21
inactive: C33A | CAOV3 | CASKI | Es-2 | HeLa | Hek293T | JEG-3 | OV90 | PA-1 | Tov-21-G | Tov112D

OCC(CO[C@@H]1O[C@H](CO)[C@@H](O)[C@H](O)[C@H]1O)c1ccc2c(c1)OCO2 (stereo not given in full)
inactive: C33A | CAOV3 | CASKI | Es-2 | HeLa | Hek293T | JEG-3 | OV90 | PA-1 | Tov-21-G | Tov112D

O=C(NCc1ccc(F)cc1)C(=O)c1c[nH]c2ccccc12
inactive: C33A | CAOV3 | CASKI | Es-2 | HeLa | Hek293T | JEG-3 | OV90 | SKOV3 | Tov-21-G | Tov112D

C/C(=C\C=C\C(C)C1CCC2(C)C3CCC4C(C)(C)C(=O)CCC45CC35CCC12C)C(=O)O (stereo not given)
inactive: C33A | CAOV3 | CASKI | Es-2 | HeLa | Hek293T | JEG-3 | OV90 | SKOV3 | Tov-21-G | Tov112D

CC(=O)O[C@@H]1[C@@H](OC(=O)/C=C/c2ccccc2)[C@@H](OC(C)=O)[C@H](O[C@H]2[C@@H]3C=CO[C@@H](O[C@@H]4O[C@H](CO)[C@@H](O)[C@H](O)[C@H]4O)[C@@H]3[C@@]3(CO)O[C@@H]23)O[C@H]1C
inactive: C33A | CAOV3 | CASKI | Es-2 | HeLa | Hek293T | JEG-3 | OV90 | SKOV3 | Tov-21-G | Tov112D
